About 8,800 targets were measured; listed, in parts, are those with a hit and a random draw of the rest. About 0.5% of all pairs of compound and target were hits. A number with no mark means an inactive call.

Sequence of UniProt Q13309 (Q13309 whole entry, looked up): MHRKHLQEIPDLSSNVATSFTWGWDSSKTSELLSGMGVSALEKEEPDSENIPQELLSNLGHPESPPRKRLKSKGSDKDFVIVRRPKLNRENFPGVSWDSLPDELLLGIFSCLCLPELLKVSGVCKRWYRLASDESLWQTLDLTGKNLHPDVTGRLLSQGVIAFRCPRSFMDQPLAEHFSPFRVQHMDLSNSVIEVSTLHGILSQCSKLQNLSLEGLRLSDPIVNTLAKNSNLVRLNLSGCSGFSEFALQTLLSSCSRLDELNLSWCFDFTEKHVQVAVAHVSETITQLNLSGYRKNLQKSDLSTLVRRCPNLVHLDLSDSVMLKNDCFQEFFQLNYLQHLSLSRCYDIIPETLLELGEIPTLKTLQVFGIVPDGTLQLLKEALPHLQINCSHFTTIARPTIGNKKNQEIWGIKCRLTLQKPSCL
Sequence of UniProt Q8N196 (Q8N196 whole entry, looked up): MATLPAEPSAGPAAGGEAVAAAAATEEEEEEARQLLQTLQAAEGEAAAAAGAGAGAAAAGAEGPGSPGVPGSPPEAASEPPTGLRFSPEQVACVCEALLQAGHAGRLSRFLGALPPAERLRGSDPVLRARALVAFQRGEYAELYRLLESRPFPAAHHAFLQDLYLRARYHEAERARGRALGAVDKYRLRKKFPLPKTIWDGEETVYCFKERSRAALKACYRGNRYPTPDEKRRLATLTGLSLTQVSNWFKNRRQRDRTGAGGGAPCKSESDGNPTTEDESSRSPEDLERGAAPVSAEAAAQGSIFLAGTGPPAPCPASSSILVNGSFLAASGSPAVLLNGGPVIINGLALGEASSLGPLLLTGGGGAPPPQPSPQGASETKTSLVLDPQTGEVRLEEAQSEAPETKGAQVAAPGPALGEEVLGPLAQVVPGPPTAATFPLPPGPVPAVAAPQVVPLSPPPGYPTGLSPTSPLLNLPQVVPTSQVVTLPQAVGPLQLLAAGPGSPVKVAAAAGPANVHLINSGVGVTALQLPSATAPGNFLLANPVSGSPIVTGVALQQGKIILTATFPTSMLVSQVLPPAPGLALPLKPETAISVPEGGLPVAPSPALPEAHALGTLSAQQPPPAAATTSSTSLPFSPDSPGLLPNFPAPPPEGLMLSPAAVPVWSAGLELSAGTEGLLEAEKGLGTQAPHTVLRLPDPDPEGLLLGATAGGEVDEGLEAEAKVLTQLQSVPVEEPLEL
Sequence of UniProt P51532 (P51532 whole entry, looked up): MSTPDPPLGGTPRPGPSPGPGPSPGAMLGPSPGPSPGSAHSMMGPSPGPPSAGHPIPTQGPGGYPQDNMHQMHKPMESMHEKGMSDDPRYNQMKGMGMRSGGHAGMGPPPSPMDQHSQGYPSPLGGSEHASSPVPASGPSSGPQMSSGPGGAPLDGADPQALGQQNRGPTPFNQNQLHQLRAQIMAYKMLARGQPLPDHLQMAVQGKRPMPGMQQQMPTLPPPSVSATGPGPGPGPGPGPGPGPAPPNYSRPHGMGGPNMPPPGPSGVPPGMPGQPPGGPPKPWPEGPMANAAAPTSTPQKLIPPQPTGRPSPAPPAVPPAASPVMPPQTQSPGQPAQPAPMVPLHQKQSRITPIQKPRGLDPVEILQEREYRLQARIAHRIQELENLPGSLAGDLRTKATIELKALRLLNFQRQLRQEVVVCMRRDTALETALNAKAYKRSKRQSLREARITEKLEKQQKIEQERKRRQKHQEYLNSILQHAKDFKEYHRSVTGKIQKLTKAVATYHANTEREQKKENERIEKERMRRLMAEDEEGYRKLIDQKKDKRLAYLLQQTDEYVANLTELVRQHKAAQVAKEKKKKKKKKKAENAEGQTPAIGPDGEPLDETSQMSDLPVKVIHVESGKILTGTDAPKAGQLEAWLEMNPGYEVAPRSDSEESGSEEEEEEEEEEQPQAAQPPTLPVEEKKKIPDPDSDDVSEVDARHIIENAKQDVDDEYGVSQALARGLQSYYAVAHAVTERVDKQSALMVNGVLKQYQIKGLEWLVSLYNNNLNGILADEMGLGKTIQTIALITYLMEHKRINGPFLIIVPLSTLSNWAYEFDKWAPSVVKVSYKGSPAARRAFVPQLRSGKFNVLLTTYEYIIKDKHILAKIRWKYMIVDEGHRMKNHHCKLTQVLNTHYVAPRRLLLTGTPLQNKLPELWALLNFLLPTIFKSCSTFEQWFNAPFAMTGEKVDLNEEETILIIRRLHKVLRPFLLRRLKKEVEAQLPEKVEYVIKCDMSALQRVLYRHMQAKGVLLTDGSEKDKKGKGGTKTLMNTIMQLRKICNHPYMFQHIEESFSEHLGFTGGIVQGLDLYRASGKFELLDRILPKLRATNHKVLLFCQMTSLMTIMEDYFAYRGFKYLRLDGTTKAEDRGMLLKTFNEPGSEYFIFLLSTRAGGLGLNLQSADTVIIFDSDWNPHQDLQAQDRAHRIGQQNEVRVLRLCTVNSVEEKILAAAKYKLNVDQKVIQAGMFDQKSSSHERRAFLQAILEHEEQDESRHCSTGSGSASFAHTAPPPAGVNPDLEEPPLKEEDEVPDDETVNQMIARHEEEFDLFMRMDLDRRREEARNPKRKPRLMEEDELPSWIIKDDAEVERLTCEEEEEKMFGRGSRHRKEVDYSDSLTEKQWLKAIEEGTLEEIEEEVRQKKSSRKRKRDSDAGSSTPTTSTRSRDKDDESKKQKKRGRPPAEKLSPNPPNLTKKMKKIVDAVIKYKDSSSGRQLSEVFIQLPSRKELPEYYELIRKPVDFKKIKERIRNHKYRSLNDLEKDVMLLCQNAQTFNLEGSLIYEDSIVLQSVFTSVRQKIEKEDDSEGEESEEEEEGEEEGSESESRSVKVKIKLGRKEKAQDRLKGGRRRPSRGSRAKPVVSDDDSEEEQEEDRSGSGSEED
Sequence of UniProt O60906 (O60906 whole entry, looked up): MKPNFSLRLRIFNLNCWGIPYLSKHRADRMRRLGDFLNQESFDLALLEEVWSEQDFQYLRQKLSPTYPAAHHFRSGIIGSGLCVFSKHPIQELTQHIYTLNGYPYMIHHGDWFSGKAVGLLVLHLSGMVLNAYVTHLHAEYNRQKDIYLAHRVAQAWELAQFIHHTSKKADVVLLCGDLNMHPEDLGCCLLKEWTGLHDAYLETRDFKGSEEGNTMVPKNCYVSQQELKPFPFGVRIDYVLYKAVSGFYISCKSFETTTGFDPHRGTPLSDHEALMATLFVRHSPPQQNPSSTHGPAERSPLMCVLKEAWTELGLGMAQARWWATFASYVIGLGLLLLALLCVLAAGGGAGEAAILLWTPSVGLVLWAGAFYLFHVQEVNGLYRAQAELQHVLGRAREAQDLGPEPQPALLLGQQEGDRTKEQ
Sequence of UniProt Q9UHW9 (Q9UHW9 whole entry, looked up): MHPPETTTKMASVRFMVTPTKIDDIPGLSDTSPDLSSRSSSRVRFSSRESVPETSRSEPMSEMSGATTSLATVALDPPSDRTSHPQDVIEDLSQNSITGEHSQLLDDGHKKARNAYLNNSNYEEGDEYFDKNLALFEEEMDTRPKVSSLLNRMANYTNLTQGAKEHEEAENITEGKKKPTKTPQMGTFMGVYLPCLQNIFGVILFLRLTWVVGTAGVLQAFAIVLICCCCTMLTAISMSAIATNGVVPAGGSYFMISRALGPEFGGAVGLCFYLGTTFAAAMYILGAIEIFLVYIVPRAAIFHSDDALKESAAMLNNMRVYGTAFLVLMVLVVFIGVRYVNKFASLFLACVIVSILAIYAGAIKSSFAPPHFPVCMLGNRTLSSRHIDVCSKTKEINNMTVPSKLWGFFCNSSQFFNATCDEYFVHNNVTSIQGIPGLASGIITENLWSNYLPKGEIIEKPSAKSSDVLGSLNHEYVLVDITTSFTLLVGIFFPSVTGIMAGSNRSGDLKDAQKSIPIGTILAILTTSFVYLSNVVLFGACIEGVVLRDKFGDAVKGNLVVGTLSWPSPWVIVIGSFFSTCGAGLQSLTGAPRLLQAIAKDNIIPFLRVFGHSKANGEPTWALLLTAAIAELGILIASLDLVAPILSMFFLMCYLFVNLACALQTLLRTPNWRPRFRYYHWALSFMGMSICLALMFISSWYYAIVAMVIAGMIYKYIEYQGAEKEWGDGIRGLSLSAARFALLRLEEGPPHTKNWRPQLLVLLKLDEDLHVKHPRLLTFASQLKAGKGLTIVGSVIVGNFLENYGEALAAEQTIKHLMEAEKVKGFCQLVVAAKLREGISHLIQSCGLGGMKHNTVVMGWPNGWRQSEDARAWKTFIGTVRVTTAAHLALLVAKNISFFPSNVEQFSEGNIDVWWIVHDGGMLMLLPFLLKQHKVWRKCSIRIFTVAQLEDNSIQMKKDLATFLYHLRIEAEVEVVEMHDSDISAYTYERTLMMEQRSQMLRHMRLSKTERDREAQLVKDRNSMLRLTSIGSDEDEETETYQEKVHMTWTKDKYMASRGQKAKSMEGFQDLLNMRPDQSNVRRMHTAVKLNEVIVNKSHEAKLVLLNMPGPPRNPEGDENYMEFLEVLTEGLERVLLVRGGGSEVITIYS
Sequence of UniProt Q9NP59 (Q9NP59 whole entry, looked up): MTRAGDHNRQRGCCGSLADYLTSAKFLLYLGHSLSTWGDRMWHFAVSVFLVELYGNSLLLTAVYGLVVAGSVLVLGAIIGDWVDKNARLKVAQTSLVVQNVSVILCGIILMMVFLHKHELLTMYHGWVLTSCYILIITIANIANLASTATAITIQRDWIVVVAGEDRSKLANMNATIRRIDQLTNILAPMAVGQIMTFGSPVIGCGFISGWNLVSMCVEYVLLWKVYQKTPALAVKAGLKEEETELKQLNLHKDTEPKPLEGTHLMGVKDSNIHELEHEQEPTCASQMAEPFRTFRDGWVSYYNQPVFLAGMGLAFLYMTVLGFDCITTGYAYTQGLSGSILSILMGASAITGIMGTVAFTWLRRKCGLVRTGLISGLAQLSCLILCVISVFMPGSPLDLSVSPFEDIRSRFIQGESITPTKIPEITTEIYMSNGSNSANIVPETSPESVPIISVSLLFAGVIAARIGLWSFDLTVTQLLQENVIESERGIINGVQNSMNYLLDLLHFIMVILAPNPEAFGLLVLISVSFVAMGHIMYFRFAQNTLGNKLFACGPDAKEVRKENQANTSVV
Sequence of UniProt B2RUZ4 (B2RUZ4 whole entry, looked up): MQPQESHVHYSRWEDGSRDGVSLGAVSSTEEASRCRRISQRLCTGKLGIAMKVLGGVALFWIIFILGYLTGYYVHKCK

Compound in the first assay: CC[C@@H]1C(=O)N(C)c2cnc(Nc3ccc(C(=O)N[C@H]4CC[C@H](N5CCN(CC6CC6)CC5)CC4)cc3OC)nc2N1C(C)C [volasertib]
The assay can be described thus: log2 fold change, soluble protein after heating vs DMSO (PISA); higher = thermal stabilisation; K562 lysate, 10 uM; active = over 0.2 and 3.5 SD of the protein, either way, in both replicates (recomputed). The procedure, abridged:
(§1)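 Log-two fold change in thermal stability relative to solvent controls is reported from duplicates. For each sample, crude K562 extract from dounce-homogenised pellets in PBS pH 7.4 with 1 mM MgCl2, at 1 mg/mL protein, was treated with 10 μM compound for 30 min. Aliquots heated for 3 min across 48°C-58°C were pooled, brought to 0.5% NP-40 at 4°C and cleared at 21,000xg for 90 min. The supernatant was quantified by TMTpro 16plex LC-MS/MS with channel sums equalised.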
In the case of SKP2 (UniProt Q13309), the log2 fold change is 0.05.
Same read-out and setting: for SRC isoform 2 (UniProt P12931) the value was -0.039.
Same read-out and setting: then SLC12A6 isoform 2 (UniProt Q9UHW9), with -0.178; and SNAP23 isoform 2 (UniProt O00161), with 0.003; and SPAG1 (UniProt Q07617), with -0.137.
On to SMARCA4 isoform 4 (UniProt P51532), for which the log2 fold change was 0.043.
For the target SZT2 (UniProt Q5T011), the log2 fold change was -0.095.
On the same count and under the same terms, for SHB (UniProt Q15464) the value was 0.072.
Still for that read-out and setting: for TAF11 (UniProt Q15544) the value was 0.037; for SMIM1 (UniProt B2RUZ4), 0.026.
On the same count and under the same terms, then SNRPD2 (UniProt K7EJB5), with 0.026.
Take SLC25A36 (UniProt Q96CQ1): the log2 fold change is -0.045.
The same measure, in the same setting: for SMPD2 (UniProt O60906) the value was 0.032.
Still for that read-out and setting: for SLC40A1 (UniProt Q9NP59) the value was 0.037; for SLC41A1 (UniProt Q8IVJ1), -0.084; for SIX5 (UniProt Q8N196), -0.046.
For SLC35A3 isoform 2 (UniProt Q9Y2D2), the log2 fold change was 0.005.

Compound in the next assay: CCn1c(C(=O)N(C2CC2)C2CC2)cc2c3c(ncn3C)c(Nc3cc(C)n(C)n3)nc21
Described as above. The essentials: as §1
As for SKP2 (UniProt Q13309), the log2 fold change was 0.025.
On the same count and under the same terms, then SRC isoform 2 (UniProt P12931), with -0.024; and SLC12A6 isoform 2 (UniProt Q9UHW9), with -0.021.
Same read-out and setting: then SNAP23 isoform 2 (UniProt O00161), with -0.029; and SPAG1 (UniProt Q07617), with 0.083; and SMARCA4 isoform 4 (UniProt P51532), with -0.192.
Still for that read-out and setting: then SZT2 (UniProt Q5T011), with 0.006; and STAR (UniProt P49675), with 0.008.
With STK38L (UniProt Q9Y2H1), the log2 fold change was -0.047.
Still for that read-out and setting: for SHB (UniProt Q15464) the value was 0.113; for SNAPC2 (UniProt Q13487), 0.04; for TAF11 (UniProt Q15544), 0.086.
On the same count and under the same terms, for SMIM1 (UniProt B2RUZ4) the value was -0.096.
Still for that read-out and setting: then SNRPD2 (UniProt K7EJB5), with 0.112.
With SLU7 (UniProt O95391), the log2 fold change is -0.004.
On the same count and under the same terms, then SLC25A36 (UniProt Q96CQ1), with 0.039; and SMPD2 (UniProt O60906), with -0.017; and SLC40A1 (UniProt Q9NP59), with -0.106.
For SLC41A1 (UniProt Q8IVJ1), the log2 fold change was 0.035.
Still for that read-out and setting: for STK17B (UniProt O94768) the value was -0.451; for SLC39A13 (UniProt Q96H72), 0.035.
The same measure, in the same setting: for SIX5 (UniProt Q8N196) the value was 0.084.
In the case of SLC35A3 isoform 2 (UniProt Q9Y2D2), the log2 fold change was -0.374.

The record behind these values is the supplement of paper PMC10849652.
